# From PubChem BioAssay
# CCT chaperon mod – modulators of cytosolic chaperonin (CCT/TRiC) activity | purified chaperonin ATPase assay, HTRF ADP detection, 30 min | activity change, % (no concentration beside the values), hits read low | actives 0.3% (n = 360,000) | AID 651819; in the data active = activity change below about -30%; note: % is set by controls: 0 for no effect and ±100 for the full control effect
#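 Nucleotide hydrolysis assay: TRiC at 20–40 nM final (set by batch activity) with 10 uM ATP, 30 min at 37 °C, in presence of 76 uM compound. Detection by competitive ADP HTRF, 30 min ambient.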
# Mm-Cpn inhibitor – blocks the Methanococcus maripaludis chaperonin Mm-Cpn | purified Mm-Cpn ATPase, ADP Transcreener TR-FRET | Potency, µM (doses to about 76.9 µM), without a hit: at the top dose activity, negative = inhibition, hits mostly inhibitors | actives 0.031% (n = 330,000); note: potency is the fitted concentration of half-maximal effect; % is set by controls: 0 for no effect and ±100 for the full control effect; nearly all actives have a fitted effect of over 80% in size
#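 Reaction buffer contained 30 mM Tris pH 7.4, 100 mM KCl, 5 mM MgCl2 and 1 mM DTT. Mm-CPN (25 nM final) hydrolysed 10 uM ATP over 30 min at 37°C; ADP was read by HTRF.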
# MBNL1-CUG inh – inhibitors of human MBNL1 binding to CUG repeat RNA; Q9NR56; TR-FRET MBNL1-His/biotin-(CUG)12 binding, 665/545 ratio; Potency, µM (titrated, usually from 57.5 µM), inactives show at the top dose activity change, negative = inhibition, actives largely listed as inhibitors; actives 0.036% (n = 280,000); active = well fitted inhibition curve with a large enough effect in the signal ratio, with a control signal flat, not every such curve was filed as active; inconclusive = small, poorly fitted or top-dose-only effect, or effect the other way, or a change in a side signal; inactive = no such curve, though single readings can be large or run the other way; the % refers to the signal ratio; note: potency is the fitted concentration of half-maximal effect; % is set by controls: 0 for no effect and ±100 for the full control effect
# Target sequence (Q9NR56 whole entry, looked up): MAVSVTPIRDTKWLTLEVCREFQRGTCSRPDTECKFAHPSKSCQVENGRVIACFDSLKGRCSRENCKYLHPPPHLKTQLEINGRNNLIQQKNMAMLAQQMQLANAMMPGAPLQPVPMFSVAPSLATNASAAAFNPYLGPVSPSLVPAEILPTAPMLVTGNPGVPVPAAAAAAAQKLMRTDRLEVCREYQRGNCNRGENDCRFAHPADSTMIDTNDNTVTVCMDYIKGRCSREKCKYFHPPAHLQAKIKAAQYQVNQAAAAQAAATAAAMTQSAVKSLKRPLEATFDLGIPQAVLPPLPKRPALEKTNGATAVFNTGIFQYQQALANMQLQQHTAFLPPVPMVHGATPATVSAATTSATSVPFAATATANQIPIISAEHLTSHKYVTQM
#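 His-tagged MBNL1 binding to biotinylated (CUG)12 RNA was measured by TR-FRET using terbium anti-His antibody (0.055 ng/ul final) and streptavidin-XL665 (5 nM final). Compounds were titrated 92 nM to 58 uM; 60 min at room temperature.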
# uPA generation – blocks generation of uPA at the cell surface | cell surface uPA generation assay, qHTS | Potency, µM (series often up to 38.3 µM), inactives show at the highest dose activity change, negative = inhibition, most hits filed as inhibitors | actives 0.31% (n = 330,000) | AID 540303; active = well fitted inhibition curve with a large enough effect; inconclusive = small, poorly fitted or top-dose-only effect; inactive = no such curve, though single readings can be large or run the other way; tested in mouse RAW 264.7 cells; note: potency is the fitted concentration of half-maximal effect; % is set by controls: 0 for no effect and ±100 for the full control effect; nearly all actives have a fitted effect of over 55% in size
# Epigenetic reg – regulators of epigenetic silencing causing reporter derepression in mouse cells | murine LDR cells, GFP reporter derepression, 30 h | Potency, µM (top dose mostly 53.9 µM), without a hit: at the top dose GFP activation, hits mostly activators | actives 0.2% (n = 280,000); note: potency is the fitted concentration of half-maximal effect; % of control where 0% means no effect; nearly all actives have a fitted effect of over 60% in size
#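 Readout is the number of GFP-expressing murine LDR cells, counted by cytometry following washing. Cells were treated with compound for 30 h at 37 C; the stably integrated CMV-GFP locus is normally silent.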
# pAkt inh – blocks phosphorylation of Akt. actives 0.32% (n = 360,000). activity change, % for hits at 50 µM. Neuro2A IGF-stimulated pAkt S473 HTRF, 20 min; active compounds read low. AID 651550; in the data active = activity change below about -80%; inconclusive = mostly about -51% to -80%; note: % is set by controls: 0 for no effect and ±100 for the full control effect
#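 Neuro2A cells in DMEM with 0.5% FBS, overnight at 37 deg C, given compound at single 50 µM final, then IGF (6 nM final) for 20 min at 37 deg C. Lysed; phospho-Akt Ser473 by HTRF after 24 h, 665/615 ratio.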
# Starred values were filed as active, the others as inactive; i = inactive; ? = inconclusive; · = not tested or not shown; ! = not confirmed by another sample; [ ] = remark or other dose. Shown are actives, neighbours in structure and some others; about 0.97% of the full set was active somewhere. Unless noted, calls come from the whole dose curve; as a rule, active = well fitted curve in the direction sought with a large enough effect; inconclusive = small, poorly fitted or top-dose-only effect, or another doubt; inactive = no such curve, though single readings can be large; an effect the other way counts as inactive or inconclusive.
SMILES,CCT chaperon mod,Mm-Cpn inhibitor,MBNL1-CUG inh,uPA generation,Epigenetic reg,pAkt inh
NC(=O)c1cc([N+](=O)[O-])cc([N+](=O)[O-])c1,-3,·,·,-2%,-2%,i
O=C(C1CC(=O)N(C2CCCCC2)C1)N1CCC2(CC1)OCCO2 (stereo not drawn),-3,2%,-7%,-4%,-1%,-110%*
C[C@]12CCC3C(CC[C@H]4C[C@@H](O)CC[C@]34C)C1=CC[C@@H]2O (stereo partly drawn),-35*,·,·,·,·,i
CN(N=O)c1ccc(O)c(O)c1,·,·,·,·,-1%,·
COc1ccc(-c2nc(CN3C(=O)CN=C(c4ccccc4)c4ccccc43)c(C)o2)cc1OC,·,·,·,·,-3%,·
Ic1c(C2=CCCCC2)[se]c2ccccc12,·,·,·,·,2%,·
c1ccc2c(c1)OC[C@@H](C1=NCCN1)O2,·,·,·,·,1%,·
CCCc1cc2c(n1CCO)C(C)C1CN(C(=O)c3ccccc3)C(C)(C(=O)OC)C21 (stereo not drawn),·,·,·,·,0%,·
CCCOC(=O)c1c(N)n(Cc2cccs2)c2nc3ccccc3nc12,0,1%,9%,4%,0%,-115%*
COC(=O)[C@@H]1N=C(c2ccc(OC)cc2)O[C@]12C(=O)N(Cc1ccc(OC)cc1)c1ccccc12,-47*,·,·,·,·,i
COc1ccc(Cn2c(O)c(/C=N/NC(=O)c3ccccc3)c(=O)[nH]c2=O)cc1,-2,3%,2%,-11%,0%,i
CN1Cc2c(ccc3c2OCO3)C2C(O)Cc3cc4c(cc3C21)OCO4 (stereo not drawn),·,·,·,·,3%,·
COC(=O)N1C(=O)[C@@](c2ccc(OC)cc2)(C(C)C)N1C(=O)OC,-1,-1%,-15%,6.3µM*,·,i
O=C1CN=C(c2cccs2)c2c(sc3c2CCCC3)N1,0,-5%,-4%,·,3%,i
COc1ccc(/C=C/C(=O)N2CC3C[C@@H](C2)Cn2c3cccc2=O)cc1OC,·,·,·,·,-1%,·
Cc1ccc2oc(=O)c(-c3nc4ccc(C)cc4[nH]3)cc2c1,·,·,·,·,16µM*,·
CCCCCCCCCCCCCCCC[n+]1ccccc1,2,·,·,0.71µM*!,4%,i
O=C(c1ccc2c(c1)N(Cc1c(F)cccc1Cl)C(=O)c1ccccc1S2)N1CCC2(CC1)OCCO2,·,·,·,·,-1%,·
Cc1cccc(-c2noc(CN(C(=O)C(c3ccccc3)c3ccccc3)C(C)C)n2)c1,2,1%,7%,?,-1%,i
CN1C(=O)C(=Cc2ccccc2OCCOc2ccc([N+](=O)[O-])cc2)C(=O)N(C)C1=O,-2,-9%,13%,-6%,4%,i
Cc1cccc(-n2ncc3c(NCCCO)ncnc32)c1,1,-1%,1%,1.8µM*,0%,i
O=C(O)C1C2CCC(O2)C1C(=O)Nc1cccc(Br)c1 (stereo not drawn),-1,-1%,-2%,11µM*,·,i
Cc1nc2ccccc2c2oc(C(=O)N3CCN(C4CCCCC4)CC3)cc12,-3,-1%,-5%,?,-1%,i
O=C1/C(=C\c2ccccc2)C[C@@]2(O)[C@H]3Cc4ccc(O)c5c4[C@@]2(CCN3CC2CC2)[C@H]1O5,·,·,·,·,0%,·
O=C(c1cc(F)ccc1F)C1CCCN(Cc2cccc(Cl)c2)C1 (stereo not drawn),0,-2%,4%,16%,0%,i
SMILES,CCT chaperon mod,Mm-Cpn inhibitor,MBNL1-CUG inh,uPA generation,Epigenetic reg,pAkt inh
CC(C)=CCCC1(C)C=Cc2c(O)c3c(c(CC=C(C)C)c2O1)OC12C(=CC4CC1C(C)(C)OC2(C/C=C(/C)C(=O)O)C4=O)C3=O (stereo not drawn),·,·,·,·,-1%,·
CCOC(=O)CC1c2ccccc2-n2nncc2CN1CC1CCCCC1 (stereo not drawn),1,·,·,·,·,i
CCN(CC)c1ccc(N=Cc2c(O)n(Cc3ccccc3)c(=O)[nH]c2=O)cc1,0,-10%,2%,3%,13µM*,i
Cc1cc(-c2ccccc2)n(-c2cc(N/N=C/c3ccccc3O)ncn2)n1,0,0%,·,10µM*,0%,i
COc1cc(/C=C(/C)[N+](=O)[O-])ccc1OCc1ccccc1Cl,-31*,1%,-15%,-19%,-3%,i
CCC(CC)NCc1c[nH]c2ccccc12,-2,-3%,-3%,4.5µM*,-4%,i
COC(=O)C1=C(c2ccc3ccccc3c2)C[C@@H]2CC[C@H]1N2C(=O)NCc1ccc(C(F)(F)F)cc1,-1,-2%,·,11µM*,·,i
COC1=CC(=O)OC(CCc2ccc3c(c2)OCO3)C1 (stereo not drawn),-32*,·,·,-10%,·,i
Cc1ccc(N/C(N)=N/c2nc(CSc3nnc(C)s3)cc(=O)[nH]2)c(C)c1,-1,-18%,1%,3.5µM*,-6%,i
C[C@H](NC(C)(C)C)C(=O)c1cccc(Cl)c1,·,·,·,·,-2%[16.9 µM],·
CC(C)(C)c1cc([N+](=O)[O-])cc(C(C)(C)C)c1O,-4,0%,·,7.9µM*,-2%,i
CC(C)[C@@]1(NC(=O)[C@@H]2C[C@@H]3c4cccc5[nH]cc(c45)C[C@H]3N(C)C2)O[C@@]2(O)[C@@H]3CCCN3C(=O)[C@H](Cc3ccccc3)N2C1=O,2,-8%,14%,?,22µM*!,i
C/C=C(\C)C(=O)N[C@@H](c1ccccc1)[C@@H](O)C(=O)O[C@H]1C[C@@]2(O)[C@@H](OC(=O)c3ccccc3)C3[C@](C)(C(=O)[C@H](O)C(=C1C)C2(C)C)[C@@H](O)C[C@H]1OC[C@@]31OC(C)=O (stereo partly drawn),1,-1%,-9%,0.71µM*,·,i
CC(=O)OC1(C)CC(C)C(=O)C(C(O)CC2CC(=O)NC(=O)C2)C1 (stereo not drawn),0,·,·,?,·,i
COC(C)C(O)(C(=O)OC1=CCN2CC[C@H](O)[C@H]12)C(C)C (stereo partly drawn),·,·,·,·,-5%,·
O=C(COc1ccccc1-c1ccccc1)N/N=C/c1ccccn1,-1,0%,15%,?,-3%,i
O=C1NC(=O)C(=Cc2ccccc2OCCOc2ccc([N+](=O)[O-])cc2)C(=O)N1,-32*,-2%,·,-9%,-8%,i
CN1CC[C@]23c4c5ccc(O)c4OC2[C@H](O)C=CC3[C@H]1C5 (stereo partly drawn),-2,2%,·,14%,·,·
COc1cc(OC)c2c(-c3cccc(-c4ccc(N(C)C)cc4)c3)cc(=O)oc2c1,3,-3%,·,1µM*,1%,i
O=C1CC(C(=O)N2CCC3(CC2)OCCO3)CN1CCc1ccccc1 (stereo not drawn),0,2%,-9%,0%,1%,i
